Activity calls are given as the source filed them. Where a call stands in place of a potency, no number is given. Calls follow the shape of the dose curve; as a rule, active = well fitted cell-killing curve with a large enough effect; inconclusive = small, poorly fitted or top-dose-only effect, or effect the other way; inactive = flat fitted curve, though single readings scatter.
Test: MultiTox-Fluor Cytotoxicity Assay - LYMP1-003 - Dead Cells (AID 961); also: nearly all actives have a fitted effect of over 70% in size
Settings: LYMP1-003 lymphoblastoid cells, dead-cell protease fluorescence; series mostly up to 92.2 µM
Text: NIH Chemical Genomics Center [NCGC]
NIH Molecular Libraries Screening Centers Network [MLSCN]
National Institutes of Environmental Health Sciences [NIEHS]
National Toxicology Program [NTP]
We have developed a 1536-well cell-based assay for quantitative high throughput screening (qHTS) against a number of cell lines to determine in vitro cytotoxicity of small molecules. This particular assay uses a human lymphoblastoid cell line (LYMP1-003) purchased from Coriell Institute.
NCGC Assay Protocol Summary:
The MultiTox-Fluor Cytotoxicity Assay (Promega) is a homogeneous method to simultaneously measure the relative number of live and dead cells in culture by detecting changes in cell membrane integrity. There are two fluorogenic peptide substrates in the assay reagent. Viable cells are determined when the cell-permeant substrate (GF-AFC) enters the cell and is cleaved by protease from live cells resulting in liberated fluorophore. This live-cell protease activity restricted to viable cells is proportional to cell number. The dead cells are determined by using fluorogenic cell-impermeant peptide substrate (bis-AAF-R110) which cleaved by dead cell proteases leaking from damaged cell membrane.
Using the MultiTox-Fluor Cytotoxicity Assay, the relative number of dead cells was measured in the lymphoblastoid cell line with complete culture medium following compound treatment for 16 hours. The assay was performed in opaque black Kalypsys 1536-well plates. In the screen, tetraoctylammonium bromide was used as positive control. Library compounds were measured for their ability to cause acute toxicity in the cell line, as reflected by an increase in dead cell protease activity, in a concentration-dependent manner. Data were normalized to the controls for basal activity (DMSO only) and 100% stimulation (15 uM tetraoctylammonium bromide). AC50 values were determined from concentration-response data modeled with the standard Hill equation.
qHTS protocol for MultiTox-Fluor Cytotoxicity assay
[Step] [Parameter] [Value] [Description]
1. Reagent; 5 uL; 2500 lymphoblastoid cells/well
2. Time; 5 hr; 37 C incubation
4. Controls; 23 nL; Tetraoctylammonium bromide 6.4pM to 92 uM
5. Time; 16 hr; 37 C incubation
6. Reagent; 5 uL; MuliTox-Fluor Assay reagent
7. Time; 60 min; Room Temperature
8. Detection; dead-cell fluorescence (Ex/Em=485/520); EnVision plate reader
Keywords: cytotoxicity, lymphoblastoid cell line, fluorescence, NTPHTS, NTPHTS_NCGC, NIEHS, EPA, DSSTox, MLSMR, MLSCN, NIH Roadmap, qHTS, NCGC
In the case of O=P(O)(O)O, the Potency is reported as “inactive”. For O=c1n(CC2CO2)c(=O)n(CC2CO2)c(=O)n1CC1CO1 (configuration not stated), the Potency was 50.1 µM (active). In the case of Cc1ccc(S(=O)(=O)O)cc1C, the Potency is reported as “inactive”. For C/C=C/C=C/C(=O)O, the Potency was “inactive”. For Oc1cccc(O)c1O, the Potency was “inactive”. For CC1=CCC2CC1C2(C)C (configuration not stated), the Potency was “inactive”. In the case of OC[C@H]1O[C@@H]2O[C@H]3[C@H](O)[C@@H](O)[C@@H](O[C@H]4[C@H](O)[C@@H](O)[C@@H](O[C@H]5[C@H](O)[C@@H](O)[C@@H](O[C@H]6[C@H](O)[C@@H](O)[C@@H](O[C@H]7[C@H](O)[C@@H](O)[C@@H](O[C@H]1[C@H](O)[C@H]2O)O[C@@H]7CO)O[C@@H]6CO)O[C@@H]5CO)O[C@@H]4CO)O[C@@H]3CO, the Potency is reported as “inactive”. With CC[C@H]1OC(=O)[C@H](C)[C@@H](O[C@H]2C[C@@](C)(OC)[C@@H](O)[C@H](C)O2)[C@H](C)[C@@H](O[C@@H]2O[C@H](C)C[C@H](N(C)C)[C@H]2O)[C@](C)(O)C[C@@H](C)CN(C)[C@H](C)[C@@H](O)[C@]1(C)O the Potency was “inactive”. With CCOC(C)OCC the Potency was “inactive”. In the case of CO, the Potency is reported as “inactive”. With C=C1C(CCl)(CCl)C2(Cl)C(Cl)C(Cl)C1(Cl)C2(Cl)Cl (configuration not stated) the Potency was 50.1 µM (active). With CC/C=C\C/C=C\C/C=C\CCCCCCCC(=O)O the Potency was “inactive”. For CO/N=C(/C(=O)N[C@@H]1C(=O)N2C(C(=O)O)=C(COC(N)=O)CS[C@H]12)c1ccco1, the Potency was “inactive”. For Nc1ccc(N=Nc2ccccc2)c(N)n1, the Potency was “inactive”. For CC(C)(C)CC(C)(C)c1ccc(OCCO)cc1, the Potency was “inactive”. For C[C@H]1O[C@@H](O[C@H]2[C@@H](O)C[C@H](O[C@H]3[C@@H](O)C[C@H](O[C@H]4CC[C@@]5(C)[C@H](CC[C@@H]6[C@@H]5C[C@@H](O)[C@]5(C)[C@@H](C7=CC(=O)OC7)CC[C@]65O)C4)O[C@@H]3C)O[C@@H]2C)C[C@H](O)[C@@H]1O, the Potency was 1.58 µM (active). In the case of C[C@H](CCC(=O)O)[C@H]1CC[C@H]2[C@@H]3[C@H](O)C[C@@H]4C[C@H](O)CC[C@]4(C)[C@H]3C[C@H](O)[C@]12C, the Potency is reported as “inactive”. With Nc1ncnc2c1ncn2[C@H]1CC[C@@H](CO)O1 the Potency was “inactive”. In the case of Cc1ncc[nH]1, the Potency is reported as “inactive”. In the case of c1ccc2ccccc2c1, the Potency is reported as “inactive”. For CCCCO, the Potency was “inactive”. For CCCCC, the Potency was “inactive”. For OCl, the Potency was “inactive”. In the case of Oc1ccc(/C=C/c2cc(O)cc(O)c2)cc1, the Potency is reported as “inactive”. With ClC(Cl)Cl the Potency was “inactive”. For OCc1ccccc1, the Potency was “inactive”. With O.O.O.O.O.O.O.O=S(=O)([O-])[O-].[Co+2] the Potency was “inactive”. With C[C@H](CCC(=O)O)[C@H]1CC[C@H]2[C@@H]3CC[C@@H]4C[C@H](O)CC[C@]4(C)[C@H]3C[C@H](O)[C@]12C the Potency was “inactive”. With Nc1nccs1 the Potency was “inactive”. For OB(O)O, the Potency was “inactive”. With OCC(O)CO the Potency was “inactive”. For CC1=CC(=O)NS(=O)(=O)O1, the Potency was “inactive”. For COC(=O)c1ccccc1O, the Potency was “inactive”. For CC(C)O, the Potency was “inactive”. With NC(N)=O the Potency was “inactive”. With NCCN the Potency was “inactive”. With [O-][N+](=Nc1ccccc1)c1ccccc1 the Potency was “inactive”.

Source: PubChem BioAssay (NCATS)
Potency is read from the fitted curve at half-maximal effect.
